In the library only some 12% were active in any assay of this set; here they are far more common.
L major viab: Leishmania major promastigote growth inhibition, primary screen; inhibition, % at 10 µM; hit rate 9% among 200,000; AID 1063, 2008; Leishmania major promastigotes, resazurin fluorescence viability; in the data active = inhibition above about 50%;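 also: promastigotes grown with compound for 44 hours at 28 °C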
Arbovirus anti: antivirals against arbovirus infection, primary screen, cell-based, full library, 10K replicate subset. arbovirus infection cell-based antiviral screen. inhibition, % at 10 µM. hit rate 0.37% among 200,000. AID 1251, 2008; in the data active = inhibition above about 30%
CHOP inh: inhibitors of CHOP promoter induction, primary screen, cell-based, unfolded protein response, luciferase reporter. CHO-K1 CHOP-promoter luciferase, tunicamycin-induced, 15-18 h. inhibition, % at 10 µM. hit rate 3.8% among 220,000;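 active = compounds that reduced the stress-induced luciferase reporter signal by more than about 70% of percent inhibition, limit read from the data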;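 also: 0% = tunicamycin plus vehicle and 100% = wells without tunicamycin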
WT yeast gro inh: growth inhibition of WT strain, primary screen, mitochondrial fusion inhibitor project, WT and mutant strains, chemical genetic | mitochondrial fusion phenotypic screen | AID 1362, 2008 | inhibition, % at 10 µM | hit rate 2.1% among 190,000; in the data active = inhibition above about 58%; tested in S. cerevisiae
Numbers without * were called inactive; · = no result shown.

SMILES	L major viab	Arbovirus anti	CHOP inh	WT yeast gro inh
CCOC(=O)C1CCN(Cc2ccc(C(=O)OC)cc2)CC1	95.1*	4.9	9.1	-5.7
CCn1c(COc2ccccc2)nnc1SCC(=O)c1cccc([N+](=O)[O-])c1	91.4*	3.0	-13.1	7.0
O=C(CSCC(=O)N1CCCCC1)Nc1nc(-c2ccc(Cl)s2)cs1	-9.8	-11.4	45.4	72.5*
O=C(O)COc1ccccc1/C=N/NC(=O)CSc1nc2ccccc2n1Cc1ccccc1Cl	·	·	7.8	·
C=CCN1C(=O)/C(=C\c2ccc(OC(=O)c3ccco3)c(OC)c2)SC1=S	-3.8	1.4	3.0	13.0
O=C(COC(=O)CNC(=O)c1ccc(Cl)cc1)Nc1ccc2c(c1)OCCO2	57.4*	8.8	14.6	4.7
O=C(C1CCC(Cn2c(=S)[nH]c3ccccc3c2=O)CC1)N1CCOCC1 (stereo not given)	-0.5	3.9	32.8	-11.9
CCCC(=O)Nc1c2c(nc3ccccc13)N(c1ccccc1)CC2	11.8	6.6	57.3	1.8
Cc1ccc2[nH]c(=O)c(CN(CC3CCCO3)S(=O)(=O)c3c(C)ccc4nsnc34)cc2c1 (stereo not given)	95.0*	0.0	-3.1	4.0
O=C(O)c1ccc(S(=O)(=O)Nc2cccc(CP(=O)(c3ccccc3)c3ccccc3)c2)cc1	·	·	7.9	·
CC(C)(C)OC(=O)N1CCC(c2c(C(=O)O)cnn2-c2ccc(Cl)cc2)CC1	-3.7	5.6	14.3	11.0
COc1ccc2c(c1)-c1c(ssc1=S)C(C)(C)N2S(=O)(=O)c1ccc(C)cc1	91.8*	-12.4	22.1	41.1
COc1ccccc1OCC(=O)OC/C(O)=C(\C#N)c1nc2ccccc2[nH]1	9.5	-30.6	-25.6	-17.2
COc1cccc(NCc2cc(=O)oc3cc(-c4ccccc4)c(O)cc23)c1	24.2	11.5	82.0*	18.3
COc1ccc2cc(C(c3nnnn3CCc3ccccc3)N3CCCC(C)C3)c(=O)[nH]c2c1 (stereo not given)	48.4	-16.8	86.8*	34.5
CCOC(=O)c1sc(NC(=O)COC(=O)CNC(=O)C2CCCCC2)c(C(=O)OCC)c1C	-4.0	-7.5	40.3	5.0
CC(C)C(=O)Nc1ccc(C(=O)NNC(=S)NC(=O)c2ccco2)cc1	·	·	-6.2	·
CCOC(=O)c1ccc(NC(=O)CCc2nc(-c3ccccc3Cl)no2)cc1	3.7	-15.5	81.2*	12.9
O=C(Nc1ccccc1O)c1nc(Cl)ccc1Cl	-12.2	11.4	1.2	-24.1
CCOc1ccc(C(=O)O/N=C(\N)c2ccc([N+](=O)[O-])cc2)cc1OCC	-0.5	-6.5	-19.7	3.9
CN(CC(=O)Nc1ccc(N2CCOCC2)cc1)Cc1cc(=O)n2ccsc2n1	-6.7	13.4	6.9	-38.4
CCCCCC/C(C)=C1/SC(=S)NC1=O	-8.9	15.8	31.0	86.4*
Cc1ccc(NC(=S)c2nc3ccccc3[nH]2)c(C)c1	86.9*	-8.7	-11.9	29.9
COc1cc2c(cc1OC)CN(C(=O)CCCOc1ccc(Cl)cc1Cl)CC2	-5.0	-11.5	13.2	28.3
COCCNc1nc(-c2ccccc2)nc2ccccc12	83.8*	-1.7	0.5	1.2
SMILES	L major viab	Arbovirus anti	CHOP inh	WT yeast gro inh
Cc1ccc(C(=O)N/C(=C\c2ccc(-c3ccc(Cl)cc3)o2)C(=O)NCCCN(C)C)cc1	100.7*	-29.5	13.2	4.2
CC(NC(=O)CNC(=O)C1O[C@@H]2OC(C)(C)O[C@@H]2[C@H]2OC(C)(C)O[C@@H]12)C(=O)O (stereo not given in full)	5.5	2.8	-9.2	3.2
CSc1ccc(CN2CCCC(CO)(Cc3ccccc3)C2)cc1 (stereo not given)	64.3*	-7.6	15.3	22.1
O=C(c1c(F)cccc1F)N1CCN=C1SCc1ccccc1	·	·	14.2	·
O=C(Nc1ccc(CN2CCCCC2)cc1)c1sc2ccccc2c1Cl	·	·	-11.1	·
O=S(=O)(c1ccccc1)N1N=C(c2ccccc2)CC1c1ccccc1 (stereo not given)	14.6	-5.2	17.2	80.2*
COc1cc(/C=C2\SC(=S)N(Nc3ncc(C(F)(F)F)cc3Cl)C2=O)ccc1O	22.8	-6.2	4.8	83.2*
O=C(NNc1c2ccccc2nc2ccccc12)c1cccc(O)c1	89.8*	1.4	17.0	24.7
Cc1ccc(S(=O)(=O)NCCSCc2ccccc2)cc1	-3.5	3.9	21.5	14.5
CC(=O)N(CCC(Cc1ccccc1)c1ccc2c(c1)OCO2)Cc1ccccc1F (stereo not given)	8.7	-16.1	58.6	77.8*
c1ccc(-c2noc(-c3ccccc3-c3ccccc3)n2)cc1	1.1	1.9	-28.2	71.6*
COc1ccc2cc(C(=O)C3CCCN(C(=O)CCc4cnn(C)c4)C3)ccc2c1 (stereo not given)	0.3	0.3	-12.9	-6.5
CCOC(=O)N1CCN(CCC(=O)Nc2ccc(Br)c(C)c2)CC1	85.4*	-5.0	-5.7	-4.3
Cc1cccnc1NC(=O)c1ccccc1-c1ccccc1C(=O)Nc1ncccc1C	5.2	12.3	4.2	-1.6
Cn1cc(CN2CCCCC2CO)c(-c2ccc(Oc3ccccc3)cc2)n1 (stereo not given)	63.2*	0.1	3.9	8.4
Cc1sc(NC(=O)c2ccco2)c(C(c2ccc(F)cc2)N2CCN(C)CC2)c1C (stereo not given)	51.4*	-27.1	39.0	95.0*
Cc1ccc(NC(=S)NC2CC3CCC(C2)N3Cc2ccco2)cc1C (stereo not given)	99.5*	10.7	1.0	0.7
CCOc1ccc(-c2nc(N)ncc2-c2ccccc2)c(O)c1	45.6	7.6	90.8*	-14.6
COc1cc2c(cc1NC(=O)CSc1nnc(Cc3cccs3)n1Cc1ccco1)oc1ccccc12	90.7*	-8.5	26.2	8.9
O=C(CCN1CCOCC1)c1ccc(Cl)cc1	71.7*	-3.3	-18.9	-14.5
CC(C)(O[C@@H]1O[C@H](CO)[C@@H](O)[C@H](O)[C@H]1O)[C@H]1Cc2cc3ccc(=O)oc3cc2O1	-6.1	30.4*	8.2	8.1
COc1cccc(-c2nnc3n2N=C(C(C)(C)C)CS3)c1	5.2	13.3	74.8*	3.8
N#CC(C(=O)NCc1ccccc1)c1nc2ccccc2nc1N1CCCC1 (stereo not given)	1.6	-15.9	58.0	-1.8
Cc1cc(C(=O)OCC(=O)NC2CCS(=O)(=O)C2)c2ccccc2n1 (stereo not given)	-1.7	0.8	27.7	10.6
CCN(CC)S(=O)(=O)c1cccc(NC(=O)c2cncc(Br)c2)c1	98.9*	-9.1	-9.7	23.9
SMILES	L major viab	Arbovirus anti	CHOP inh	WT yeast gro inh
CCCCn1c(NC(=O)C2CCCCC2)nc2ccccc21	71.5*	-32.4	25.4	24.0
CC1(c2ccccc2)NC(=O)N(CC(=O)Nc2ccc3c(c2)OCO3)C1=O (stereo not given)	21.9	-4.0	-6.4	8.8
O=[N+]([O-])c1ccc(-c2cc(-c3ccncc3)nc3ccc4ccccc4c23)cc1	6.5	0.8	28.5	2.1
COc1ccc(C2CC(c3ccccc3)=NN2C(=O)COC(=O)c2ccc(Cl)nc2)cc1 (stereo not given)	4.2	-1.7	-14.6	17.1
O=C(/C=C\c1cccs1)N1CCN(Cc2ccc3c(c2)OCO3)CC1	9.4	-14.5	16.6	-16.6
CCOc1ccc(CN(C)CC(=O)Nc2cccc(S(=O)(=O)N(C)c3ccccc3)c2)cc1	74.0*	10.0	16.2	23.2
CCOc1cc(/C=C/c2ccc3cccc([N+](=O)[O-])c3n2)ccc1O	72.7*	-2.9	50.3	26.2
COc1ccc(C2CC(c3ccccc3)=NN2C(=O)CN2CCN(Cc3ccccc3)CC2)cc1 (stereo not given)	54.4*	-11.7	11.1	26.5

Source: PubChem
